The whole screen tested about 48,000 compounds, of which about 13,000 (27%) showed an effect of 50% or more. This is one part of the list.
Test system: Wolbachia pipientis
Test: Anti-Wolbachia Cell-Based Screen
Type: functional
Design: scale not given: in the data most compounds retested in dose-response had high values
Conditions: 5 µM

Structure (SMILES)	Percent Effect [%]
CN(C)C(=O)COCc1cncc2c1CCN(Cc1cnn(C)c1)C2.O=C(O)C(F)(F)F.O=C(O)C(F)(F)F	-8.97
Cc1cccc(C2(NC(=O)CCN3C(=O)CCC3=O)CCCC2)c1	-3.276
CC(C)[C@H]1CN(c2ccncc2)C[C@@H]1NC(=O)C1(C#N)CCOCC1	98.03
CS(=O)(=O)N[C@H]1CN(CCOCc2ccccc2)C[C@@H]1C1CC1	-6.261
CN1CCOCC12CCN(C(=O)C1CCC1)CC2.O=C(O)C(F)(F)F	137.1
Cc1cccnc1NC(=O)C1CCN(C(C)C(=O)NC(C)(C)C)CC1 (centres undefined)	-8.313
CCCN1CCC(CC(=O)N2CC(C)(C)[C@@](C)(O)C2)CC1	2.3
OCC1CCCCN1c1ccc(-c2nc(-c3ccccc3F)no2)cn1 (centres undefined)	1.745
NCC(=O)N1CCCC(O)(CN2CCN(c3ccccc3)CC2)CC1 (centres undefined)	149.6
O=C(NCC1CC1)C1CN(Cc2ccncc2)Cc2ccnn2C1.O=C(O)C(F)(F)F.O=C(O)C(F)(F)F.O=C(O)C(F)(F)F (centres undefined)	99.23
NC(=O)NCCC(=O)N1CCC(c2cc(Cc3ccccc3)n[nH]2)CC1	-24.35
Cc1cccc(C(C)(C)CNC(=O)CN(C)S(=O)(=O)c2cccnc2)c1	4.775
CCN(CC)C(=O)NC(C)c1ccc(Oc2cccnc2)c(F)c1 (centres undefined)	111
CN1CCC(N2C[C@H](O)C[C@H]2c2nc(Cc3ccccc3)no2)CC1	-1.075
Cc1cn2c(n1)CCC(NC(=O)CCn1cncn1)C2 (centres undefined)	-7.204
CC(=O)N1CCC(CSCc2ccco2)CC1	-2.113
Cc1cnn(CC2CCCN2C(=O)CCc2c(C)nn(C)c2C)c1 (centres undefined)	103.1
O=C(C1CCSCC1)N1CC[C@H]2OCC[C@@]2(COCC2CC2)C1	-16.75
Nc1nc(CNc2nccc(CCC(F)(F)F)n2)cs1	0.6104
CN(Cc1nc(C2CC2)no1)C(=O)c1cccc(CC2CCNCC2)c1	-25.8
Cc1nc(C)n(CC2CCCN(Cc3cccc(C#N)c3)C2)n1 (centres undefined)	-5.879
CC(C)c1cc(C(=O)N2CCOC3(CCNCC3)C2)no1.O=C(O)C(F)(F)F	-1.615
O=C(O)c1ccc(CCNC(=O)C2(c3ccccc3)CC2)cc1	2.318
Cc1nn(C)cc1C(C)Nc1ncc(C(N)=O)cc1Cl (centres undefined)	-11.95
CCOc1c(CNCCCn2ccnc2)cc(Cl)cc1OC.Cl.Cl	2.415

Structure (SMILES)	Percent Effect [%]
CCn1c(CC2CCN(C(=O)c3ccnn3C)CC2)n[nH]c1=O	13.3
CCC(C)(CC(=O)O)NC(=O)Cc1ccccc1Br (centres undefined)	0.3012
CC(NC(=O)CCCn1cnc2ccccc2c1=O)c1ncn[nH]1 (centres undefined)	135.6
Cc1ccc(CN(CC(=O)NCC2CCOC2)c2ccc(F)cc2)o1 (centres undefined)	-9.674
Cc1cc(N2CCN(C(=O)c3cn(C)c4ccccc34)CC2)nc(C)n1	1.104
CCc1ncc(-c2cn(CCSc3ncn[nH]3)nn2)cn1	-12.01
CCn1cnnc1CNC(=O)N1CCOC(c2ccc(Cl)cc2)C1 (centres undefined)	-28.88
COCc1nc(C(=O)N2CCN(Cc3ccsc3)CC2)cs1	-16.22
CCOC1COC2(CCN(CC3CCOCC3)CC2)C1.O=C(O)C(F)(F)F (centres undefined)	102.9
Cc1ccc(N2CCc3sc(C(=O)NCCN4CCCC4)cc32)nn1	102.9
CO[C@@H]1CC[C@H]2[C@H]1OCCN2Cc1ccc(F)c(F)c1.O=C(O)C(F)(F)F	101.8
Cc1cnc(N2CCC(OCCN3CCCCC3)C2)nc1C (centres undefined)	11.15
O=C(CC1CC1)N1C[C@H]2CN(CC3CC3)C(=O)[C@H]2C1	-33.8
CCOc1ccc(OCC(O)CN2CCN(S(C)(=O)=O)CC2)cc1 (centres undefined)	152.9
Cc1ccc(C(C)(O)CNC(=O)c2scnc2C)o1 (centres undefined)	-6.969
O=C(CC1CC1)N1CCC2(COCc3cnc(-c4cccnc4)nc32)C1 (centres undefined)	110.1
O=C(c1nc(=O)[nH][nH]1)N1CCCCCC1	-25.91
Cc1ccc(NC2CCN(C(=O)Cn3nc(C)cc3C)CC2)nn1	-9.924
CCc1nc(C)c(C(=O)N2CCNCC2C(=O)Nc2ccc(C)nc2)o1 (centres undefined)	1.705
O=C(CCC1CCN(C(=O)c2csnn2)CC1)NCc1cccc(Cl)c1	-4.206
COC(=O)NCC(=O)N1CCC(c2nc3cc(F)ccc3[nH]2)CC1	-27.28
Cc1cc(F)cc2c(NCC(C)(C)C(N)=O)c(C#N)cnc12	-8.15
O=C(c1ccc[nH]1)N1CC2(CCN(c3nccs3)C2)C1	-14.28
CC(C)C(=O)N1Cc2ccccc2CC2(CCCN2C)C1 (centres undefined)	90.17
O=C(N[C@H]1CN(Cc2ccsc2)[C@@H]2CCCO[C@H]12)C1CC1.O=C(O)C(F)(F)F	106.9

Structure (SMILES)	Percent Effect [%]
N#Cc1cccn(CCOc2ccc(Cl)cc2)c1=O	1.787
COc1ccc2nnc(CCC(=O)Nc3nc4c(s3)CCCCC4)n2n1	106.8
O=C(CCn1cccn1)NCC(c1cccs1)N1CCOCC1 (centres undefined)	0.8626
O=C(NCC(O)COc1cccc(F)c1)C1(c2ccc(F)cc2)CC1 (centres undefined)	-1.107
CCN(CCc1nccs1)C(=O)c1ncoc1C	-4.771
CCc1nc(-c2cncnc2C2CCNC2)no1 (centres undefined)	125.4
CCCc1n[nH]c(C2CN(CCCS(C)(=O)=O)CCO2)n1 (centres undefined)	8.162
CCN(CC)C(=O)[C@@H]1C[C@H](N)CN1c1noc(-c2ccccc2)n1	2.719
Cc1cccc(CN2CCC(NS(C)(=O)=O)CC2)n1	-9.608
FC(F)(F)c1n[nH]c2c1CN(CCc1ccccn1)CC2	-4.323
NC(=O)C(NC(=O)c1cc(Cl)c[nH]1)c1ccccc1 (centres undefined)	10.72
Cn1cc(CN2CCCn3cnc(COCc4ccco4)c3C2)cn1	-8.432
Cc1ccc(CN2CCc3c(CN4CCCC4)n[nH]c3C2)s1.O=C(O)C(F)(F)F.O=C(O)C(F)(F)F	-6.492
COc1cccc(-c2ncc3c(n2)N(C)CCN(CCN(C)C)C3=O)c1	82.33
Cc1n[nH]c(C)c1NC(=O)CN1CCn2c(nnc2C(C)C)C1	-1.446
CCOC(=O)N1CCc2ccccc2C12CCNCC2.Cl	93.5
O=C(NCC1(N2CCOCC2)CCSC1)Nc1cn[nH]c1 (centres undefined)	6.407
COc1ccc([C@@H]2CN(C(=O)CCc3cc(Cl)no3)C[C@H]2N(C)C)cc1	-5.122
CCn1cc(CN(C)C(=O)c2cccc(CCC(C)(C)O)c2)cn1	-2.58
CC1(C)[C@H]2CC=C(CN3CCCn4nc(CNS(C)(=O)=O)cc4C3)[C@@H]1C2	-5.008
NC(=O)C1CCN(C(=O)NCc2ccccc2Cn2ccnc2)CC1	-2.267
O=c1[nH]cnc2c1CCN(S(=O)(=O)c1ccc(Cl)cc1)C2	81.06
CC(C)c1nc(CN2CCOC(CNc3cccnn3)C2)cs1 (centres undefined)	87.62
Cc1ncsc1C(=O)N1CCCC(c2noc(C(C)C)n2)C1 (centres undefined)	-0.9065
CCOc1nnc(CN2CCCC(c3nc4ccccc4[nH]3)C2)s1 (centres undefined)	-5.507

Structure (SMILES)	Percent Effect [%]
Cc1nnc2n1CC(CNCc1nc(-c3ccsc3)no1)CC2 (centres undefined)	-10.67
COCC(=O)N1CCCCC1c1nc(C)c2c(n1)N(C1CC1)C(=O)CC2 (centres undefined)	63.67
Cc1[nH]ncc1CCCNC(=O)Nc1ccc(F)cc1	17.19
c1ccc(CCCN2CCCC2Cn2cncn2)cc1 (centres undefined)	145.7
FC(F)C(F)(F)COCc1ncnn1-c1ccc2c(c1)OCO2	-0.1872
COc1cc(N2CCCn3cnc(COC(C)C)c3C2)ncn1.O=CO	-4.807
CC(C)CN1CC[C@@H]2[C@H](CC1)N(S(C)(=O)=O)CCS2(=O)=O.O=C(O)C(F)(F)F	96.88
COCc1cn(CC2CCN(Cc3nc(C)c[nH]3)CC2)nn1	122.2
CCNC(=O)O[C@H]1COCCN(c2nc3ccccc3s2)C1	2.544
Cc1nc2ccnn2c(C)c1CCC(=O)N1CCN(C2CC2)CC1	0.559
O=C(C1CC(F)(F)C1)N1CC[C@H]2OCC[C@@]2(COCC2CC2)C1	-8.729
Cc1nnc(NCc2cccc(OCC3CCCO3)c2)c(C#N)c1C (centres undefined)	98.93
CCCc1cc(C(=O)N(Cc2cccnc2)C[C@@H]2CCC(=O)N2)no1	-10.16
O=S(=O)(CCCN1CCCCC1Cn1cncn1)c1ccccc1 (centres undefined)	108.5
CNC(=O)CN1CCOCC2(C1)CN(Cc1csnn1)CCO2 (centres undefined)	-63.88
Cc1nc2c(c(NCCc3nc4c(s3)CCCC4)n1)CCNCC2	7.698
CCOCC1CC2(CCN(C(=O)CC3=CCCCC3)CC2)CO1 (centres undefined)	-15.26
Cc1ccsc1C(=O)N1CCc2ncc(Cn3cccn3)n2CC1	-18.82
Cn1[nH]c(C2CC2)c(-c2ccc3c(c2)OCO3)c1=N	-0.9629
COc1ccc(OC)c(C2CCN(c3ccc4cc[nH]c4n3)C2)c1 (centres undefined)	5.101
C[C@@H]1CN(CC(C)(C)N2CCOCC2)CC[C@@]1(O)C1CCOCC1	4.466
O=C(C1=CCCC1)N1CCO[C@H]2[C@@H](OCC3CC3)CC[C@@H]21	-8.51
COc1cc2c(c(OC)c1OC)CCN(CCn1nc(C)cc1C)CC2	72.3
O=C(NCCN1CCC(c2cccs2)CC1)c1ccccc1C(F)(F)F	6.812

Source: ChEMBL document CHEMBL3988442, “University of Dundee, Small-Polar-MMV Screening Library” (2021)
